The supplement of paper PMC12819154, “High-throughput peptide-centric local stability assay extends protein–ligand identification to membrane proteins, tissues and bacteria” (Nature Structural & Molecular Biology, 2025)

What follows are targets tested with Cc1nc(Nc2ncc(C(=O)Nc3c(C)cccc3Cl)s2)cc(N2CCN(CCO)CC2)n1 [dasatinib] (assay: log2 fold change of tryptic peptide abundance, ligand vs vehicle (limited proteolysis) (log2 ratio); higher = more trypsin-susceptible (destabilized)). Conditions: ligand concentration: 5 uM; sample: K562 cleared lysate.

Sequence of UniProt P41240 (P41240 whole entry, looked up): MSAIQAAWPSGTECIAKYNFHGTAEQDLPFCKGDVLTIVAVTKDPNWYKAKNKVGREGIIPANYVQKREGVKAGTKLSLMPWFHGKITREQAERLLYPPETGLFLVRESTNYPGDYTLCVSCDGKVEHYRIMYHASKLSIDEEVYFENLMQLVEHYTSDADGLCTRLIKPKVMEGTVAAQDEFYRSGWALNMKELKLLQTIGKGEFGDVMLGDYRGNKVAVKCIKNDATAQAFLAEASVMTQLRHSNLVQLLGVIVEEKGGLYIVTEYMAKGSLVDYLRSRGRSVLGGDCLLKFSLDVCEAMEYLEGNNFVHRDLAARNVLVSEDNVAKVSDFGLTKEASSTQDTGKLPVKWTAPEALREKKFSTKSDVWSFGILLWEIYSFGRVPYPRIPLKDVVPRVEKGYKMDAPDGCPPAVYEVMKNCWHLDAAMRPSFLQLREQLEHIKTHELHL
Sequence of UniProt O60674 (O60674 whole entry): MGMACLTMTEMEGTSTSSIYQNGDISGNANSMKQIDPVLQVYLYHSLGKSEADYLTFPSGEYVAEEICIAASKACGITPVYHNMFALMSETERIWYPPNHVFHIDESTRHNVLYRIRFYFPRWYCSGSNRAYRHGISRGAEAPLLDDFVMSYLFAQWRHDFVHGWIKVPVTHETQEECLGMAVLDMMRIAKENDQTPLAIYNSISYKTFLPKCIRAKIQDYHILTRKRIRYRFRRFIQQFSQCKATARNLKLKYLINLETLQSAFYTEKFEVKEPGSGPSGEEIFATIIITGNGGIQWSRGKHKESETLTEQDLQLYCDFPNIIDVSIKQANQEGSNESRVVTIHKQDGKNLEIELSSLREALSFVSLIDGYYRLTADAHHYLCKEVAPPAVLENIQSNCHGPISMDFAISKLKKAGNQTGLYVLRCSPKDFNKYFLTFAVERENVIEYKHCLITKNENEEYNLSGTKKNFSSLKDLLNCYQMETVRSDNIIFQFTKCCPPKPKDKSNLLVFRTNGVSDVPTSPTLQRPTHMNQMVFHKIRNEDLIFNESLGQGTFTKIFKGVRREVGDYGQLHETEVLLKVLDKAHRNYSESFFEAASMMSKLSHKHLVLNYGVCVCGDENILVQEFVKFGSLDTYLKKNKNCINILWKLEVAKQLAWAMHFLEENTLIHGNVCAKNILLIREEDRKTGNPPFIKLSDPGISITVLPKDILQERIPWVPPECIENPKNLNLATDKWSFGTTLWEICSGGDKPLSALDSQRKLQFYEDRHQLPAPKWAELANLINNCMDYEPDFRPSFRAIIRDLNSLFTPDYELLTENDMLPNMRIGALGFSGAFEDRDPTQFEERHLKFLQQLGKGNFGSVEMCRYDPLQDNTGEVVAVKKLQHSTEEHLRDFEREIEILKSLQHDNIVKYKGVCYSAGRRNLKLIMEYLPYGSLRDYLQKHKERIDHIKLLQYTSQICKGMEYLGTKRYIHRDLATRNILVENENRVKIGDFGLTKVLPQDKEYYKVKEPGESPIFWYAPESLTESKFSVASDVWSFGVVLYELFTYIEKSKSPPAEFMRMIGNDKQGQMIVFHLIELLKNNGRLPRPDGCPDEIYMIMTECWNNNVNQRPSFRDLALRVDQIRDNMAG
Sequence of UniProt P29597 (P29597 whole entry): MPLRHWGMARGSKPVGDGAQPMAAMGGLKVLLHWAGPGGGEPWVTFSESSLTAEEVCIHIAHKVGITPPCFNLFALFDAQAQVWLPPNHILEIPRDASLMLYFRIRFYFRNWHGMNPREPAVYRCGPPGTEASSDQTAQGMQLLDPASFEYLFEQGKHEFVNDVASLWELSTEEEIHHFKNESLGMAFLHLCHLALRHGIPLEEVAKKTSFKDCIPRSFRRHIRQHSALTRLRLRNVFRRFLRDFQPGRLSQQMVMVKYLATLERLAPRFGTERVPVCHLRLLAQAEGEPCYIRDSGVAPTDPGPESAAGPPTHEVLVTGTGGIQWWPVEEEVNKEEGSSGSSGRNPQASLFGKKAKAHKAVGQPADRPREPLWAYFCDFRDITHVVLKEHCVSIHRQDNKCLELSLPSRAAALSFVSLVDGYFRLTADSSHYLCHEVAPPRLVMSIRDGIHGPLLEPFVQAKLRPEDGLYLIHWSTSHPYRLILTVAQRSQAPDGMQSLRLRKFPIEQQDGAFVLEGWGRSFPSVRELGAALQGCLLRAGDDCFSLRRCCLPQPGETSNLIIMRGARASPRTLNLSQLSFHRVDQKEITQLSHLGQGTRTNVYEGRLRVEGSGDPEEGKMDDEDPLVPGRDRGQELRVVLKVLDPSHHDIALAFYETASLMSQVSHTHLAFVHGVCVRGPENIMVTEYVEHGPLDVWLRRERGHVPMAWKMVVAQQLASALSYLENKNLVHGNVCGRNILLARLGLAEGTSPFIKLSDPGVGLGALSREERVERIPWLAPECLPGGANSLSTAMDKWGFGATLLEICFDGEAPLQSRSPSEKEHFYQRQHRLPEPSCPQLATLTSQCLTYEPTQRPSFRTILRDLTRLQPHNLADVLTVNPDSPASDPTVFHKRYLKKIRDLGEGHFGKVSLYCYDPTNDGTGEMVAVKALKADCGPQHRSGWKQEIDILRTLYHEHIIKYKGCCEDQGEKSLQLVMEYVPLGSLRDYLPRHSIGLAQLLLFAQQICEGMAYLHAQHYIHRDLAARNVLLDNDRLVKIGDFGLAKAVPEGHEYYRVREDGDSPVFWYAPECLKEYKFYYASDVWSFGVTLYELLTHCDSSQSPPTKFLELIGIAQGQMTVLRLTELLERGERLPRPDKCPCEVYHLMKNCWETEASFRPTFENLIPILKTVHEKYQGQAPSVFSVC

Target | log2 fold change
TYK2 (peptide sequence: EITQLSHLGQGTR, peptide start residue: 588) (UniProt P29597) | -1.29
Jak2 (peptide sequence: VLPQDKEYYK, peptide start residue: 1000) (UniProt O60674) | -0.993
CSK (peptide sequence: SGWALNMK, peptide start residue: 186) (UniProt P41240) | -0.697
